In PubChem BioAssay (Tox21):
Results filed as inconclusive are left out. Calls of active or inactive are those of the source. Unless noted, the call rests on the fitted dose curve; in most records, active means well fitted curve in the direction sought with a large enough effect in the repeat runs; inconclusive means weak or mixed curves; inactive means no such curve, though single readings can be large; an effect the other way counts as inactive or inconclusive.

Experiments:
[1] = qHTS assay to identify small molecule antagonists of the TGF-beta/Smad signaling pathway - cell viability counter screen (AID 1346824); further: nearly all actives have a fitted effect of over 50% in size
Method in brief: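 SBE-bla HEK 293T cells, incubated overnight, then compound plus 0.25 ng/mL TGF-beta1 (stock added) for 5 hr at 37 C. Viability was read in the same wells by CellTiter-Glo luminescence after 30 min at room temperature.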

[2] = qHTS assay to identify small molecule agonists of the TGF-beta/Smad signaling pathway - cell viability counter screen (AID 1346829); further: top concentration of the series differs between compounds; nearly all actives have a fitted effect of over 45% in size
Method in brief: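 Cytotoxicity counter screen: CellTiter-Glo luminescence (30 min, room temperature) measured in the SBE-bla HEK 293T reporter wells after 5 hr compound treatment at 37 C and the 2 hr substrate step.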

[3] = qHTS assay to identify small molecule agonists of the TGF-beta/Smad signaling pathway (AID 1346859; active means well fitted activation curve with a large enough effect in the signal ratio in the repeat runs, not every such curve was filed as active; the % refers to the signal ratio; further: series mostly up to about 77 µM)
Method in brief: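 Beta-lactamase reporter activity downstream of Smad binding elements was measured in stably transfected HEK 293T cells; compounds were incubated for 5 hr, substrate for 2 hr at room temperature.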

[4] = Human pregnane X receptor (PXR) small molecule agonists, qHTS cell viability counter screen (AID 1346977); further: nearly all actives have a fitted effect of over 50% in size
Method in brief: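 After a 5hr pre-incubation, PXR-Luc HepG2 cells received compounds plus positive control in DMSO and were kept 24hr at 37C. Cell viability was quantified by fluorescence from CellTiter-Fluor added for the final hour.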

[5] = Caspase-3/7 induction in HepG2 cells by small molecules, qHTS assay (AID 1346978); further: nearly all actives have a fitted effect of over 15% in size
Method in brief: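 Wild-type HepG2 cells, 2,000/well, settled 5 hr at 37 C and 5% CO2, then compound-treated for 17 hr; caspase-3/7 activity read by luminescent Caspase-Glo 3/7 after 30 min at room temperature.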

[6] = Caspase-3/7 induction in CHO-K1 cells by small molecules, qHTS cell viability counter screen (AID 1346979); further: nearly all actives have a fitted effect of over 35% in size
Method in brief: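 Multiplexed with Caspase-Glo 3/7 in CHO-K1 cells, this counter screen added CellTiter-Fluor after 16hr of compound exposure and recorded fluorescence 1hr later.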

[7] = Caspase-3/7 induction in CHO-K1 cells by small molecules, qHTS assay (AID 1346980); further: nearly all actives have a fitted effect of over 15% in size
Method in brief: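 Wild-type CHO-K1 cells exposed to compounds for 17hr at 37 C, 5% CO2. Caspase-3/7 activity then measured by Caspase-Glo 3/7 luminescence after 30min at room temperature.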

[8] = molecular target: Nuclear receptor subfamily 1 group I member 2 (Homo sapiens) (UniProt O75469); test: Human pregnane X receptor (PXR) small molecule agonists, qHTS assay (AID 1346982); further: nearly all actives have a fitted effect of over 35% in size; further: potency means the concentration at half of the fitted maximal effect
Method in brief: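 HepG2 PXR-Luc reporter line, 5% charcoal-stripped FBS; 5 hr pre-incubation, compound (DMSO) 24 hr at 37 C/5% CO2; ONE-Glo 30 min RT; luminescence read-out.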

[9] = molecular target: Cytochrome P450 2C19 (Homo sapiens) (UniProt P33261); test: Cytochrome P450 Family 2 Subfamily C Member 19 (CYP2C19) small molecule antagonists: luciferase reporter qHTS assay (AID 1671197); further: nearly all actives have a fitted effect of over 65% in size; further: potency means the concentration at half of the fitted maximal effect; on activity change, negative = inhibition: series mostly up to about 120 µM
Method in brief: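 Luminescent readout of CYP2C19 activity: luciferin product detected 20 min after adding detection reagent. Before that, compound and enzyme-substrate mix preincubated 10 min at room temperature; NADPH-regenerating system started a 1 h, 37C reaction. Ketoconazole as positive control.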

[10] = molecular target: Cytochrome P450 2C9 (Homo sapiens) (UniProt P11712); test: Cytochrome P450 Family 2 Subfamily C Member 9 (CYP2C9) small molecule antagonists: luciferase reporter qHTS assay (AID 1671198); further: nearly all actives have a fitted effect of over 50% in size; further: potency means the concentration at half of the fitted maximal effect; on activity change, negative = inhibition: series mostly up to about 120 µM
Method in brief: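 P450-Glo proluciferin substrate with CYP2C9 enzyme; 10 min RT preincubation, then NADPH regeneration 1 h at 37C; luciferin detection reagent 20 min RT, luminescence in relative luminescence units.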

[11] = molecular target: Voltage-gated inwardly rectifying potassium channel KCNH2 (Homo sapiens) (UniProt Q12809); test: Human Ether-a-go-go-Related Gene (hERG) channel small molecule antagonists: fluorescence cell-based qHTS assay (AID 1671200);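 further: hERG-expressing U2OS cells given a thallium stimulus after FluxOR II dye loading; series mostly up to about 77 µM; nearly all actives have a fitted effect of over 50% in size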
Method in brief: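 Cell line hERG-U2OS; dye FluxOR II, 1 h RT dark; Tl+ stimulus; ex 480/em 540 nm, read each second for 2 min.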

[12] = Caspase-3/7 induction in HepG2 cells by small molecules, qHTS cell viability counter screen (AID 1346981); further: series mostly up to about 92 µM; nearly all actives have a fitted effect of over 30% in size
Method in brief: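 Fluorescence read-out of live-cell protease activity (CellTiter-Fluor) after 1 hr with reagent. This was measured in the same wells as the caspase-3/7 luminescence, on HepG2 cells exposed to DMSO-dissolved compounds for 16 hr at 37 C.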

[13] = molecular target: Cytochrome P450 2D6 (Homo sapiens) (UniProt P10635); test: Cytochrome P450 Family 2 Subfamily D Member 6 (CYP2D6) small molecule antagonists: luciferase reporter qHTS assay (AID 1671196)
Method in brief: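 Luminogenic proluciferin substrate, CYP2D6 enzyme; 10 min RT preincubation with compound, NADPH regeneration system added, 1 h RT. Stop/detection reagent, 20 min RT, luminescence read (RLU). Signal proportional to CYP activity.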

[14] = molecular target: Cytochrome P450 1A2 (Homo sapiens) (UniProt P05177); test: Cytochrome P450 Family 1 Subfamily A Member 2 (CYP1A2) small molecule antagonists: luciferase reporter qHTS assay (AID 1671199); further: nearly all actives have a fitted effect of over 50% in size; further: potency means the concentration at half of the fitted maximal effect; on activity change, negative = inhibition: series mostly up to about 120 µM
Method in brief: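 Luminescence readout (relative luminescence units) after luciferin detection reagent, 20 min RT. Preceded by 1 h room-temperature CYP1A2 reaction with NADPH regeneration solution following 10 min compound preincubation with enzyme and proluciferin substrate. Furafylline positive control.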

[15] = molecular target: Cytochrome P450 3A4 (Homo sapiens) (UniProt P08684); test: Cytochrome P450 Family 3 Subfamily A Member 4 (CYP3A4) small molecule antagonists: luciferase reporter qHTS assay (AID 1671201)
Method in brief: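 Room-temperature assay throughout: 10 min compound–enzyme/substrate preincubation, 1 h reaction after NADPH regeneration solution, 20 min detection. Luciferin formed from proluciferin substrate is quantified by luminescence.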

[16] = molecular target: Nuclear receptor subfamily 1 group I member 2 (Homo sapiens) (UniProt O75469); test: CYP3A4 induction through human pregnane X receptor (PXR) by small molecules, qHTS assay (AID 1346984); further: nearly all actives have a fitted effect of over 40% in size
Method in brief: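 HepG2-derived DPX-2 line carrying PXR plus a CYP3A4-promoter luciferase reporter; cells plated 5 hr, compound-exposed 24 hr at 37C. CYP3A4 activity probed with 3uM (final) Luciferin-IPA for 3hr, then luciferase read after One-Glo.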

[17] = molecular target: Nuclear receptor subfamily 1 group I member 2 (Homo sapiens) (UniProt O75469); test: Human pregnane X receptor (PXR) activation by small molecules, qHTS assay (AID 1346985); further: nearly all actives have a fitted effect of over 40% in size
Method in brief: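 DPX-2 cells (HepG2 co-transfected with a PXR response element and a CYP3A4-promoter luciferase construct) were seeded at 2,000 per well, rested 5 hr at 37C, then exposed to DMSO-dissolved compounds for 24 hr. Activation was read as luciferase luminescence.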
On the % scale 0 is the no-effect control and ±100 the full control effect.

Cytochrome P450 2C19 (Homo sapiens), sequence (P33261 whole entry, looked up): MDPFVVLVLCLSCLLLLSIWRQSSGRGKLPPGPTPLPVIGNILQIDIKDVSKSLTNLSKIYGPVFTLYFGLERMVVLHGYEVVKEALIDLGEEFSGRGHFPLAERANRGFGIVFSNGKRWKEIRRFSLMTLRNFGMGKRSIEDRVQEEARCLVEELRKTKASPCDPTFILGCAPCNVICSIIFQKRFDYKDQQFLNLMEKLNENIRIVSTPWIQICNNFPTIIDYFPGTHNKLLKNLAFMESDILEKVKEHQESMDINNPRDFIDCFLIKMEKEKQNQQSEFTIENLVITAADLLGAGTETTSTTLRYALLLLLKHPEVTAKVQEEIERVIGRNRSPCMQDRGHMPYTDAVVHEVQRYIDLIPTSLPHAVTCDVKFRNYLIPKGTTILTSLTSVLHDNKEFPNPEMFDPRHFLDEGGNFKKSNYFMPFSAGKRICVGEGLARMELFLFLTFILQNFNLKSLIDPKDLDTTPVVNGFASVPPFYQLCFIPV
Cytochrome P450 2D6 (Homo sapiens), sequence (P10635 whole entry, looked up): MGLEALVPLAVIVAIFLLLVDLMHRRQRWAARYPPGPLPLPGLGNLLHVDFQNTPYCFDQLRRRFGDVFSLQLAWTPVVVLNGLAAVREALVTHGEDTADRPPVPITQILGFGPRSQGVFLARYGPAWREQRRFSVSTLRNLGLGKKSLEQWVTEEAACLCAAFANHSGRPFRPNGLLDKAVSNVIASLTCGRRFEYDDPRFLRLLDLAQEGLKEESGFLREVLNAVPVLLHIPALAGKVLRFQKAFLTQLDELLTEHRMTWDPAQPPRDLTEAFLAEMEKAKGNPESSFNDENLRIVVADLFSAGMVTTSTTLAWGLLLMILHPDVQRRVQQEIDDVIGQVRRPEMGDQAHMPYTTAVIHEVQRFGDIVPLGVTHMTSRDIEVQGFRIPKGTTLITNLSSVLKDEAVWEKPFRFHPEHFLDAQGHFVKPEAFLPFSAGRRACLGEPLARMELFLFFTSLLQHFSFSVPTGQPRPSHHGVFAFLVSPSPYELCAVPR
Voltage-gated inwardly rectifying potassium channel KCNH2 (Homo sapiens), sequence (Q12809 whole entry, looked up): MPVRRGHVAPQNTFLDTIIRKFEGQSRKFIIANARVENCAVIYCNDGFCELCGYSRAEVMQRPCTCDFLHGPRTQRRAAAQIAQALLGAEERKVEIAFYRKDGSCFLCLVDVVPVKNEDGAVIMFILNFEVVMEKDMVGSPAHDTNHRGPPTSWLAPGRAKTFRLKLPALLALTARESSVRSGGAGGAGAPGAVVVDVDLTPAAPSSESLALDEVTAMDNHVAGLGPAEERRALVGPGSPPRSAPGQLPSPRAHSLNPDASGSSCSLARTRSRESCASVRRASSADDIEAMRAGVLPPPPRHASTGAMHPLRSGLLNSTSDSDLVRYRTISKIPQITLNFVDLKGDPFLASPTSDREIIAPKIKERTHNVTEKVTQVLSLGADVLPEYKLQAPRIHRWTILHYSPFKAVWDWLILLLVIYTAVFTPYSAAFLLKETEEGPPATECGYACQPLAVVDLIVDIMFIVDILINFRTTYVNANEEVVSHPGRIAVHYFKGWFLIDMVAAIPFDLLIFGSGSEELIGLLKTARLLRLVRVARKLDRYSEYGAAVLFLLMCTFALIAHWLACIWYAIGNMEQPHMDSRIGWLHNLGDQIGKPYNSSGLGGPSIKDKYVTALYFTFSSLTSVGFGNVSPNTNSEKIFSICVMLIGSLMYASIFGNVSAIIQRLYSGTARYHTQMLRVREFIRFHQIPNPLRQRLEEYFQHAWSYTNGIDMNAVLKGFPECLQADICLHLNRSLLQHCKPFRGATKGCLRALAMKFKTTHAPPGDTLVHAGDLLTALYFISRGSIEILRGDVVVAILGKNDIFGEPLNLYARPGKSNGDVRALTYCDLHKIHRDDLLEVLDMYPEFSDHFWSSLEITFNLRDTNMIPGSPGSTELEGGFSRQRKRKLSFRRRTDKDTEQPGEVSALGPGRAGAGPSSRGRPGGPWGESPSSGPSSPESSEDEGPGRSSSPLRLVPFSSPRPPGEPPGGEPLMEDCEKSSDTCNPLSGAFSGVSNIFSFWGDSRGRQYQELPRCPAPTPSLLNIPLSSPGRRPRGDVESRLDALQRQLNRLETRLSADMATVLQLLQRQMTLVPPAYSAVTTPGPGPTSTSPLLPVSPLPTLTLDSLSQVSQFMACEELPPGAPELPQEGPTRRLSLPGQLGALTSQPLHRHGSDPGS
Nuclear receptor subfamily 1 group I member 2 (Homo sapiens), sequence (O75469 whole entry, looked up): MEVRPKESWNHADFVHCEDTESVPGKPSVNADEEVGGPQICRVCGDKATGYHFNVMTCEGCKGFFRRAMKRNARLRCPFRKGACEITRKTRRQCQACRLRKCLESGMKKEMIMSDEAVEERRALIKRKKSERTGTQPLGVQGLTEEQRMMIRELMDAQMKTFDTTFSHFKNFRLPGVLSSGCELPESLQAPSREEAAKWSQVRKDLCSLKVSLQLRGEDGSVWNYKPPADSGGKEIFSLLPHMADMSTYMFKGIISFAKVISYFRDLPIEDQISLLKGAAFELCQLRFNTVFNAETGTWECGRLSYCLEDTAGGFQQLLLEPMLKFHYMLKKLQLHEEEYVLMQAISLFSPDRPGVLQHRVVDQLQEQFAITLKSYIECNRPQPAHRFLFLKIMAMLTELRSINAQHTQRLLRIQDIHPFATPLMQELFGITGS
Cytochrome P450 3A4 (Homo sapiens), sequence (P08684 whole entry, looked up): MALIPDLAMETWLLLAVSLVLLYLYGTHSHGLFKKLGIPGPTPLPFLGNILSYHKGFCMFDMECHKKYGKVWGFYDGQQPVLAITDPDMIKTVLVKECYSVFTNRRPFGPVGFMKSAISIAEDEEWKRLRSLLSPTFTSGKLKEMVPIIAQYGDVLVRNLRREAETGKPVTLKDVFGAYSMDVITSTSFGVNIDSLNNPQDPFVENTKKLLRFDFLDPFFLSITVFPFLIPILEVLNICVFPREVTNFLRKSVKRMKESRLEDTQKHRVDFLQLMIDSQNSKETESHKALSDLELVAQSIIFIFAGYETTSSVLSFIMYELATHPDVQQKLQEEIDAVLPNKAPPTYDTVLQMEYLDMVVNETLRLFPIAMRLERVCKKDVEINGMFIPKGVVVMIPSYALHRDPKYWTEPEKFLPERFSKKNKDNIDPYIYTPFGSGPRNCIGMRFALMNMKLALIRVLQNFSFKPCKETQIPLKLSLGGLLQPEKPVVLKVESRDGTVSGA
Cytochrome P450 1A2 (Homo sapiens), sequence (P05177 whole entry, looked up): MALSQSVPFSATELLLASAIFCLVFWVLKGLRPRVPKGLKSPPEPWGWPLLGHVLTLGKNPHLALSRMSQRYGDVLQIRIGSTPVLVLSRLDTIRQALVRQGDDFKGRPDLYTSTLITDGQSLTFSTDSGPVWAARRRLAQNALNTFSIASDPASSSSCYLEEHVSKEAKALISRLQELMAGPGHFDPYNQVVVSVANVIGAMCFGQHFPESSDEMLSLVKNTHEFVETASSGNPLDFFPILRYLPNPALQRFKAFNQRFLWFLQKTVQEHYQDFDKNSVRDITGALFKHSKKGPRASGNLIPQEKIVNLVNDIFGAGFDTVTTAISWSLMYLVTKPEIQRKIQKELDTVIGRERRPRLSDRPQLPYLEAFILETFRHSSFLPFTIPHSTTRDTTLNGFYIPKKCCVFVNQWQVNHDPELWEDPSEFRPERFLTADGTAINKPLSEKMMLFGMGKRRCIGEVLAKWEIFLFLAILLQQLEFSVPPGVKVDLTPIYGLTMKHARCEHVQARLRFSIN
Cytochrome P450 2C9 (Homo sapiens), sequence (P11712 whole entry, looked up): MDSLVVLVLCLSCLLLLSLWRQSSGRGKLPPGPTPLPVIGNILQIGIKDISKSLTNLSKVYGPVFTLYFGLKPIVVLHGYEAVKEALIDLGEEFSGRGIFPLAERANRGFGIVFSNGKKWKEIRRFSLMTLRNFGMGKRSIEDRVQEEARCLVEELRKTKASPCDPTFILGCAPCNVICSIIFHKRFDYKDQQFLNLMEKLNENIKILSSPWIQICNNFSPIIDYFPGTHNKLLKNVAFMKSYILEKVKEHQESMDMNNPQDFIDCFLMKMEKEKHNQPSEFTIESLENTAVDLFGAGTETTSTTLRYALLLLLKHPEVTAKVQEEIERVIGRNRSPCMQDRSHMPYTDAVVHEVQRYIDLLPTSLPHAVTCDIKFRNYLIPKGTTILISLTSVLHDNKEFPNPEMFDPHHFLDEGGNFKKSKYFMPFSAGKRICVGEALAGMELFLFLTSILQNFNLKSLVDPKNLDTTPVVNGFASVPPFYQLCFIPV

O=C(O)CCCCCC(=O)O
inactive: outcome [1] | outcome [2] | outcome [3] | outcome [4] | outcome [5] | Potency [6] | outcome [7] | Potency [8] | Potency [9] | Potency [10] | Potency [11]

CCCC(CC)c1ccccc1 (stereo not given)
inactive: outcome [1] | outcome [2] | outcome [3] | outcome [4] | Potency [6] | outcome [7] | outcome [12] | Potency [13] | Potency [9] | Potency [10] | Potency [14] | Potency [11] | Potency [15]

O=S(=O)(O)c1ccc2c(N=Nc3ccc(S(=O)(=O)O)c4ccccc34)c(O)c(S(=O)(=O)O)cc2c1
inactive: viability change, negative = cytotoxic [1] 5.53% [at 6.97 µM] | activity change, negative = cytotoxicity [2] 12.6% [at 6.97 µM] | activation [3] 0.897% [at 6.97 µM] | caspase activation [5] -0.326% [at 8.39 µM] | caspase-3/7 activation [7] -0.308% [at 8.39 µM] | activation [8] 1.28% [at 8.39 µM] | Potency [16] | Potency [17] | activity change, negative = inhibition [9] -14.2% [at 10.5 µM] | activity change, negative = inhibition [10] -3.9% [at 10.5 µM] | activity change, negative = inhibition [14] -17.3% [at 10.5 µM] | activity change, negative = inhibition [11] 1.92% [at 6.97 µM] | activity change, negative = inhibition [15] 1.51% [at 10.5 µM]

CCN(CC)CCN
inactive: outcome [1] | outcome [2] | outcome [3] | outcome [4] | outcome [5] | Potency [6] | outcome [7] | Potency [8] | Potency [9] | Potency [10] | Potency [11] | Potency [15]

Cc1ccc(N)cc1S(=O)(=O)O
active: Potency [8] 61.1 µM | Potency [9] 79.6 µM | Potency [10] 63.3 µM | Potency [14] 39.9 µM
inactive: outcome [1] | outcome [2] | outcome [3] | outcome [4] | outcome [5] | Potency [6] | outcome [7] | Potency [15]

[O]=[Mo](=[O])=[O]
inactive: viability change, negative = cytotoxic [1] 0.506% [at 15.8 µM] | activity change, negative = cytotoxicity [2] 7.35% [at 15.8 µM] | activation [3] 0.212% [at 15.8 µM] | activity change, negative = cytotoxicity [4] 1.91% [at 19 µM] | caspase activation [5] 1.23% [at 19 µM] | activity change, negative = cytotoxicity [6] 3.86% [at 19 µM] | caspase-3/7 activation [7] 0.334% [at 19 µM] | activity change, negative = cytotoxicity [12] -3.34% [at 19 µM] | activation [8] 1.34% [at 19 µM] | activity change, negative = inhibition [9] -2.98% [at 23.6 µM] | activity change, negative = inhibition [10] -0.296% [at 23.6 µM] | activity change, negative = inhibition [14] 2.53% [at 23.6 µM]

O=C1CCC(=O)N1Cl
inactive: outcome [1] | outcome [2] | outcome [3] | outcome [4] | Potency [6] | outcome [7] | Potency [8] | Potency [13] | Potency [9] | Potency [10] | Potency [11] | Potency [15]

CCCCCCCCCCCCCCCCCC#N
inactive: outcome [1] | outcome [2] | outcome [3] | outcome [4] | outcome [5] | Potency [6] | outcome [7] | outcome [12] | Potency [8] | Potency [13] | Potency [10] | Potency [11] | Potency [15]

CN(C)CCN(C)CCO
inactive: outcome [1] | outcome [2] | outcome [3] | outcome [4] | outcome [5] | Potency [6] | outcome [7] | outcome [12] | Potency [8] | Potency [9] | Potency [10] | Potency [15]

CCCCCc1cccc(=O)o1
inactive: outcome [1] | outcome [2] | outcome [3] | outcome [4] | Potency [6] | outcome [7] | outcome [12] | Potency [8] | Potency [13] | Potency [15]
